Over roughly 1,600 compounds, “plate-normalized OD600 growth (mean of duplicates)” has its median near 0.31; the lowest 2% begin near 0.23. The sample holds the lowest values, similar compounds and a random draw of the others, so the mix is not that of the screen.
Tested on: Escherichia coli BW25113
Assay: plate-normalized OD600 growth (mean of duplicates) (OD600 (normalized)); higher = more growth (less inhibition)
Settings: 10 µM
Experimental: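 E. coli BW25113 in LB (100 µl, 96-well, no shaking) was exposed to 10 µM of each compound (here the ChemBridge subset of a ~30,000-member library) and grown at 37°C for 24 h or 15°C for 48 h, in duplicate. Growth was read as OD600 and the duplicate ODs were normalized across screening plates to correct plate-to-plate variation.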

Row | SMILES | plate-normalized OD600 growth (temperature: 15°C, 48 h) | plate-normalized OD600 growth (temperature: 37°C, 24 h)
1 | Cc1ccc(-c2csc(Nc3ccc(F)cc3)n2)cc1C | 0.218 | 0.604
2 | Cc1ccc(C2C(C#N)=C(N)Oc3n[nH]c(C)c32)s1 (configuration not stated) | 0.246 | 0.658
3 | O=C1CCCc2c1nn(-c1ccccc1)[n+]2[O-] | 0.249 | 0.618
4 | COc1ccc(C)cc1NCc1ccc(SC)cc1 | 0.282 | 0.644
5 | CN1CCCC1CCNC1CC2CCC1C2 (configuration not stated) | 0.299 | 0.637
6 | CN(C)/C=C/c1c(C=O)c2cc([N+](=O)[O-])ccc2n1C | 0.238 | 0.596
7 | COC(=O)Nc1ccc(S(=O)(=O)N2CCCCC2)cc1 | 0.238 | 0.599
8 | COCc1cc(C)nc(NN)c1C#N | 0.258 | 0.622
9 | O=C(c1ccccc1[N+](=O)[O-])N1CCN(C(c2ccccc2)c2ccccc2)CC1 | 0.259 | 0.627
10 | CC(=O)c1sc(N2N=C(c3ccccc3)CC2c2ccccc2)nc1C (configuration not stated) | 0.254 | 0.656
11 | CC1=C(C#N)C(c2cccnc2)C2=C(CC(c3ccc(Cl)cc3)CC2=O)N1 (configuration not stated) | 0.225 | 0.623
12 | CN1CCCN(CC2CC3C=CC2C3)CC1 (configuration not stated) | 0.225 | 0.656
13 | CCC(CO)NC1=C([N+](=O)[O-])C(=O)CC(C)(C)C1 (configuration not stated) | 0.282 | 0.666
14 | CCN1CCN(C/C=C/c2ccccc2)CC1 | 0.28 | 0.634
15 | CC(C)NCC(=O)NC12CC3CC(CC(C3)C1)C2 | 0.266 | 0.656
16 | CCN(CC)CCCOc1ccc(C)cc1 | 0.255 | 0.632
17 | CCN(CC)CCN(C)C/C=C/c1ccccc1 | 0.208 | 0.608
18 | O=C1CCCc2c1nc(-c1cccc([N+](=O)[O-])c1)n2O | 0.224 | 0.596
19 | O=C(NCC1CCCO1)c1ccc2c(c1)OCO2 (configuration not stated) | 0.243 | 0.615
20 | COc1ccc(NC(=O)Nc2ccc(F)c(Cl)c2)cc1 | 0.283 | 0.58
21 | CN(CCCc1ccccc1)CCc1ccccn1 | 0.26 | 0.659
22 | O=C1CCCc2occ(-c3ccc([N+](=O)[O-])cc3)c21 | 0.253 | 0.634
23 | C=CCNc1nc(-c2ccncc2)cs1 | 0.236 | 0.589
24 | O=C(Nc1ccc(Br)cc1)c1cccnc1 | 0.244 | 0.633
25 | COc1cc2c(cc1NC(=O)C(Cl)Cl)oc1ccccc12 | 0.232 | 0.619
26 | Cc1ccccc1C(=O)N1CCCCC1CO (configuration not stated) | 0.294 | 0.624

Row | SMILES | plate-normalized OD600 growth (temperature: 15°C, 48 h) | plate-normalized OD600 growth (temperature: 37°C, 24 h)
27 | CC(C)CS(=O)(=O)c1cccs1 | 0.253 | 0.616
28 | CC(C)(C)NC(=O)c1ccccc1C(=O)NC(C)(C)C | 0.263 | 0.63
29 | CC(=O)Nc1cccc(NC(=O)Nc2cccc(Cl)c2)c1 | 0.236 | 0.585
30 | COc1cccc(N2CCN(CC3CC4C=CC3C4)CC2)c1 (configuration not stated) | 0.296 | 0.627
31 | O=C(O)CSc1ccc(Br)cc1 | 0.222 | 0.609
32 | O=C(Nc1ccccc1NC(=O)c1ccccc1F)c1ccccc1F | 0.263 | 0.627
33 | Cc1ccc(CN(C)CCc2ccccn2)cc1 | 0.272 | 0.619
34 | O=[N+]([O-])c1ccccc1/C=C/CN1CCCCC1CO (configuration not stated) | 0.264 | 0.63
35 | Cc1ccc(S(=O)(=O)CCSc2cccc(C(=O)Nc3ccccc3)c2)cc1 | 0.243 | 0.633
36 | N#CC1=C(N)NC(SCC(=O)Nc2ccc(Br)cc2)=C(C#N)C12CCCCC2 | 0.252 | 0.586
37 | CCOc1ccc(-c2ncnn2-c2ccc([N+](=O)[O-])cc2)cc1 | 0.222 | 0.625
38 | N#CSc1cnc(NC2CCCCC2)s1 | 0.254 | 0.611
39 | CCN(Cc1ccccc1)C(=O)Cc1ccccc1 | 0.262 | 0.642
40 | N#Cc1c(NC(=O)c2cc3ncc(Br)cn3n2)sc2c1CCCC2 | 0.263 | 0.623
41 | CC1CCC2(CC1)C(C#N)C(=O)NC(=O)C2C#N (configuration not stated) | 0.244 | 0.615
42 | O=C(O)CCC(=O)Nc1ccc(-c2nc3ccccc3[nH]2)cc1 | 0.247 | 0.602
43 | CC(=O)c1ccc(NS(=O)(=O)c2cc(S(=O)(=O)c3ccccc3)ccc2C)cc1 | 0.278 | 0.649
44 | CC(C)(C)c1ccccc1OCCCSC#N | 0.233 | 0.622
45 | CCC1CCCCN1C(=O)c1cccs1 (configuration not stated) | 0.225 | 0.613
46 | CC(=O)N1CCC(NC2CCCCCC2)CC1 | 0.269 | 0.62
47 | O=C(O)c1ccc(NS(=O)(=O)c2cccc(C(=O)Nc3ccccc3)c2)cc1 | 0.245 | 0.603
48 | CCc1ccc(-c2csc(Nc3cccc(OC)c3)n2)cc1 | 0.222 | 0.604
49 | O=Cc1ccc(-c2ccc(Cl)c(C(=O)O)c2)o1 | 0.268 | 0.622
50 | Brc1ccc(CN2CCN(c3ccccn3)CC2)cc1 | 0.267 | 0.614
51 | COc1cccc(-c2nc(Cc3ccc(Cl)cc3)no2)c1 | 0.253 | 0.601
52 | COc1ccc(S(=O)(=O)N2CCCC(C)C2)cc1 (configuration not stated) | 0.266 | 0.639

Row | SMILES | plate-normalized OD600 growth (temperature: 15°C, 48 h) | plate-normalized OD600 growth (temperature: 37°C, 24 h)
53 | O=C(c1cccnc1)N1CCN(C(=O)c2ccco2)CC1 | 0.24 | 0.631
54 | COc1ccc(N2C(=O)CC(N3CCN(c4ccc(F)cc4)CC3)C2=O)cc1 (configuration not stated) | 0.24 | 0.59
55 | Clc1ccccc1N1CCN(Cc2ccc(Br)o2)CC1 | 0.245 | 0.606
56 | O=C(O)c1ccc(S(=O)(=O)c2ccc(O)cc2)cc1 | 0.247 | 0.592
57 | Cc1c(C(=O)NC2CCCC2)cccc1[N+](=O)[O-] | 0.252 | 0.636
58 | Cc1nc(C)c(-c2cc(C)c3c(C)nc(C)nc3n2)c(N)n1 | 0.252 | 0.617
59 | CCOC(=O)N1CCN(Cc2cc(C)ccc2C)CC1 | 0.266 | 0.646
60 | Cc1cc(NO)nc(-c2ccc(Br)cc2)n1 | 0.221 | 0.622
61 | CCOc1ccc(Nc2nc(-c3ccc(CC(C)C)cc3)cs2)cc1 | 0.223 | 0.624
62 | CC(=O)NC(C)(CC(=O)c1ccccc1)c1ccccc1 (configuration not stated) | 0.227 | 0.639
63 | O=C(c1ccc([N+](=O)[O-])o1)N1CCN(c2cccc(Cl)c2)CC1 | 0.212 | 0.611
64 | CSc1nc(C)c(C(C)=O)cc1C#N | 0.244 | 0.621
65 | CN1CCC(NCc2ccccc2F)CC1 | 0.212 | 0.645
66 | CCCN(CCO)Cc1ccccc1F | 0.235 | 0.589
67 | COc1cccc(NC(=O)c2cccc(I)c2)c1 | 0.244 | 0.596
68 | CCCN1CCC(NCCc2ccccc2OC)CC1 | 0.252 | 0.619
69 | Cc1ccc2nc(/C(C#N)=C\c3ccco3)[nH]c2c1 | 0.242 | 0.599
70 | O=c1[nH]c2nonc2nc1Nc1ccccc1 | 0.245 | 0.603
71 | COc1cccc(OC)c1C(=O)N1CCN(Cc2cccc([N+](=O)[O-])c2)CC1 | 0.266 | 0.645
72 | COc1ccc(S(=O)(=O)N2CCN(Cc3cccc(F)c3)CC2)cc1 | 0.245 | 0.614
73 | CCSc1sc(SC#N)cc1SC#N | 0.207 | 0.614
74 | CCN(C(=O)Cc1ccccc1)C1CCCCC1 | 0.221 | 0.606
75 | COc1cccc(Nc2nc(-c3ccc(OC)c(F)c3)cs2)c1 | 0.245 | 0.609
76 | CCN(CC)CCCOc1ccc([N+](=O)[O-])cc1 | 0.246 | 0.624
77 | CN1CCCN(Cc2cccc([N+](=O)[O-])c2)CC1 | 0.22 | 0.627
78 | CCn1c(C)c(C=O)c2cc([N+](=O)[O-])ccc21 | 0.223 | 0.608

Row | SMILES | plate-normalized OD600 growth (temperature: 15°C, 48 h) | plate-normalized OD600 growth (temperature: 37°C, 24 h)
79 | O=C1c2ccccc2C(=O)C1c1nc2ccccc2[nH]1 | 0.269 | 0.667
80 | O=C(Nc1nc(/C=C/c2ccccc2)[nH]c(=O)n1)NS(=O)(=O)c1ccccc1Cl | 0.249 | 0.587
81 | O=[N+]([O-])c1ccc(N2CCN(Cc3cccs3)CC2)cc1 | 0.22 | 0.599
82 | Fc1ccccc1OCCSc1ncnc2nc[nH]c12 | 0.258 | 0.613
83 | N#CC1=C(N)N2C(=C(C#N)C1c1c(F)cccc1Cl)Sc1ccccc12 (configuration not stated) | 0.27 | 0.622
84 | O=[N+]([O-])c1ccc(-c2nnc(-c3ccccc3Cl)o2)cc1 | 0.244 | 0.601
85 | CC(=O)Nc1ccc(S(=O)(=O)N2CCN(C)CC2)cc1 | 0.258 | 0.646
86 | O=C1c2ccccc2C(=O)N1c1nccs1 | 0.239 | 0.622
87 | C=CCNC(=O)c1ccc(CN2CCc3ccccc3C2)cc1 | 0.217 | 0.6
88 | CC(C)(C)c1ccccc1OCCCCSC#N | 0.209 | 0.619
89 | CCCCOc1ccc(CN2CCC(O)CC2)cc1 | 0.272 | 0.664
90 | CC(=O)c1ccc(OCCOc2ccc(C(C)=O)cc2)cc1 | 0.248 | 0.607
91 | CC1(C)CC(n2c(NN)nc3c(c2=O)C2(CCCCC2)Cc2ccccc2-3)CCO1 (configuration not stated) | 0.255 | 0.631
92 | C=CCSc1nc(N)c(C#N)c(CC)c1C#N | 0.239 | 0.605
93 | Cc1nc(N)nc(OCC(F)(F)C(F)F)c1Br | 0.221 | 0.604
94 | Cc1cccc(N2C(=O)CC(N3CCN(Cc4ccccc4)CC3)C2=O)c1 (configuration not stated) | 0.254 | 0.616
95 | Cc1cc(C)n(C(=O)c2ccccc2Br)n1 | 0.226 | 0.655
96 | O=C(c1ccco1)N1CCN(c2ccc([N+](=O)[O-])cc2)CC1 | 0.244 | 0.617
97 | Cc1nc(-c2ccccc2)cc(N2CCCC2)n1 | 0.253 | 0.616
98 | COc1ccc(Cc2ccc(OC)c(N)c2)cc1N | 0.254 | 0.632
99 | CC(=O)N1c2ccccc2NC2=C(C(=O)CC(C)(C)C2)C1c1cccn1C (configuration not stated) | 0.253 | 0.612
100 | COc1ccc(-c2csc(N)n2)cc1Br | 0.26 | 0.647
101 | COc1ccc(OC)c(Nc2nc(C)c(C(C)=O)s2)c1 | 0.272 | 0.646

— the supplement of paper PMC4371806
